This is part of a sample that, as a whole, favours compounds with a hit. Of some 83,000 tested, about 20% had one in any assay.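 Note: values are percent growth. 100 is the growth of untreated cells, values between 100 and 0 indicate rising inhibition; between -100 and 0 indicates cell death.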 Calls of active or inactive are those of the source. Rule for the calls: active = growth percent below 10; inactive = the rest.
Legend:
Test in all cases: NCI-60 one-dose screen, 48 h (100 = growth as untreated, 0 = no growth, -100 = all killed)
Conditions in all cases: 10 µM unless noted
[1] = system: HCT-15 colon
[2] = system: HT29 colon
[3] = system: SNB-75 CNS
[4] = system: SNB-19 CNS
[5] = system: U251 CNS
[6] = system: PC-3 prostate
[7] = system: SK-MEL-5 melanoma
[8] = system: UACC-62 melanoma
[9] = system: LOX IMVI melanoma
[10] = system: SK-MEL-28 melanoma

Measured: growth

O=c1[nH]c(N2CCC(Cc3ccccc3)CC2)nc2sc3c(c12)CCCC3
inactive: [1] 101% | [2] 83.8% | [3] 89.4% | [4] 106% | [5] 91.7% | [6] 72.7% | [7] 102% | [8] 98.1% | [9] 97.4% | [10] 115%

Clc1ccc2nc(CI)c(CI)nc2c1
inactive: [1] 27.1% | [2] 100% | [3] 96.6% | [4] 97.1% | [5] 71.7% | [6] 84.8% | [7] 75% | [8] 81.9% | [9] 14.9% | [10] 113%

CCOC(=O)c1sc(NC(=O)COc2cccc(/C=C3\CCc4cc(OC)ccc4C3=O)c2)nc1C
inactive: [1] 56.5% | [2] 39.6% | [3] 99.3% | [4] 58.4% | [5] 41.1% | [6] 48.9% | [7] 44.1% | [8] 60.8% | [9] 48.8% | [10] 103%

COc1cccc(/C=N/Nc2nc3ccccc3s2)c1OC
inactive: [1] 43.1% | [2] 61.1% | [3] 86.5% | [4] 83.9% | [5] 49.1% | [6] 46.3% | [7] 52.6% | [8] 66.7% | [9] 47.6% | [10] 97.8%

CC(C)Cn1cnc2c(NCn3nc(-c4cc(Cl)cc(Cl)c4Cl)n(/N=C/c4ccc(Cl)cc4)c3=S)nc3ccccc3c21
inactive: [1] 91.1% | [2] 91.1% | [3] 90.5% | [4] 108% | [5] 86.6% | [6] 83.6% | [7] 57.2% | [8] 72% | [9] 74.4% | [10] 112%

COc1ccc2cc(C3=CC(=O)CCC3)ccc2c1
inactive: [1] 99.2% | [2] 86.7% | [3] 95.1% | [4] 92.1% | [5] 102% | [6] 91.3% | [7] 94.3% | [8] 77.1% | [9] 91.1% | [10] 115%

CCSCC1CC(O)(c2ccccc2)C(c2ccccc2)C(c2ccc(Cl)cc2)O1 (stereo not given)
active: [1] 7.75% | [5] 5.12% | [6] 4.66% | [7] -94.8% | [8] 0.0955% | [9] -85.2% | [10] -18.7%
inactive: [2] 13.5% | [3] 59.4% | [4] 28.5%

COC(=O)[C@H](Cc1cnc[nH]1)NC(=O)[C@@H](NC(=O)Nc1cc(C(F)(F)F)cc(C(F)(F)F)c1)C(C)C
inactive: [1] 35.4% [100 µM]
active: [2] -80.3% [100 µM] | [3] -95.3% [100 µM] | [4] -96.3% [100 µM] | [5] -96.8% [100 µM] | [6] -93.2% [100 µM] | [7] -91.5% [100 µM] | [8] -96.2% [100 µM] | [9] -84.5% [100 µM] | [10] -96.1% [100 µM]

Nc1ccc(Oc2c(F)c(F)c(Oc3ccc(N)cc3)c(F)c2F)cc1
inactive: [1] 86.7% | [2] 108% | [3] 89.5% | [4] 94.8% | [5] 83.3% | [6] 84.4% | [7] 111% | [8] 90.9% | [9] 86.5% | [10] 115%

CN(C)CCC(=O)Nc1ccc(-n2cc(-c3cccc(NC(=S)Nc4cccc(-c5cn(-c6ccc(NC(=O)CCN(C)C)cc6)nn5)c4)c3)nn2)cc1
inactive: [1] 92.5% | [2] 28.4% | [3] 119% | [4] 106% | [5] 70.9% | [6] 89% | [7] 97.2% | [8] 114% | [9] 19.3% | [10] 133%

COc1cc(/C=C/C(=O)C(C(=O)/C=C/c2ccc(OC(=O)CCNc3nnc(C)s3)c(OC)c2)C(=O)CCNc2nnc(C)s2)ccc1OC(=O)CCNc1nnc(C)s1
active: [1] -43.2% | [2] -69% | [3] -13.6% | [6] -16.4% | [7] -22.6% | [8] -67.6% | [9] -68.7% | [10] -15.6%
inactive: [4] 32.7% | [5] 11.1%

COc1ccc(C2=NN(C(N)=S)C(c3ccc4c(c3)OCO4)C2)cc1 (stereo not given)
inactive: [1] 23.2% | [3] 26.5% | [4] 46.9% | [5] 21.6% | [6] 33.3% | [7] 41.5% | [8] 43.6% | [10] 75.4%
active: [2] 7.46% | [9] -18.2%

COc1ccc(C2CC(c3ccc4c(c3)OCO4)=NN2C=O)cc1 (stereo not given)
inactive: [1] 102% | [2] 98% | [3] 76.4% | [4] 93.9% | [5] 102% | [6] 93.4% | [7] 95.9% | [8] 82.1% | [9] 95.4% | [10] 107%

FC(F)(F)c1cc(-c2nnc3n2N=C(N2CCCC2)CS3)cc(C(F)(F)F)c1
inactive: [1] 96.9% | [2] 86.2% | [3] 29.6% | [4] 65.4% | [5] 37.6% | [6] 84.2% | [7] 80.5% | [8] 69.1% | [9] 84.3% | [10] 101%

Nc1nc(NC2CC2)c2ncn(C3C=CC(CO)C3)c2n1 (stereo not given)
inactive: [1] 107% | [2] 101% | [3] 117% | [4] 112% | [5] 102% | [6] 119% | [7] 91.6% | [8] 83.6% | [9] 103% | [10] 118%

COc1ccc(-c2nnc3c4[nH]cnc4ncn23)c(OC)c1
active: [9] 5.63%
inactive: [1] 29.2% | [2] 19.5% | [3] 39.2% | [4] 96% | [5] 41.1% | [6] 40.7% | [7] 49% | [8] 23.7% | [10] 84.7%

O=C(/C=C/c1cccc(Nc2ccnc3cc(Cl)ccc23)c1)c1ccc(Cl)cc1
inactive: [1] 54.8% | [2] 21.8% | [3] 67.6% | [4] 63.2% | [5] 49.9% | [6] 62.9% | [7] 39.6% | [8] 50.2% | [9] 11.2% | [10] 71%

O=C(N/N=C/c1ccc(Cl)cc1Cl)c1ccccc1Nc1cccc(C(F)(F)F)c1
inactive: [1] 72.5% | [2] 86.7% | [3] 78% | [4] 76.1% | [5] 22.4% | [6] 60.5% | [7] 53.5% | [8] 65.6% | [9] 50% | [10] 92.2%

COc1ccc(N2CCN(CC(=O)N3CCN(c4nnc(-c5ccc(Cl)cc5)c(-c5ccc(Cl)cc5)n4)CC3)CC2)cc1
inactive: [1] 45% | [2] 40.9% | [3] 76.3% | [4] 76% | [5] 52.3% | [6] 22.5% | [7] 38% | [8] 66.6% | [9] 49.6% | [10] 71.5%

COc1cccc(-c2nc3cc(NC(=O)c4ccc(Cl)c(C#N)c4)ccc3o2)c1
active: [2] -3.37% | [3] -2.82% | [4] 5.09% | [5] -12.9% | [7] 5.38% | [10] -7.87%
inactive: [1] 51.6% | [6] 14.4% | [8] 38.6% | [9] 21.9%

CCCCCCCCCCN1CCC(N2CCCCC2)CC1
active: [1] -5.57% | [2] -38.9% | [3] -47.8% | [5] 4.67% | [7] -96.9% | [8] -79.7% | [9] -72.8% | [10] -29.1%
inactive: [4] 28.2% | [6] 16%

C=C1CCC2C(C)(COC(=O)CC)C(OC(=O)CC)CCC2(C)C1C/C=C1/C(=O)OCC1OC(=O)CC (stereo not given)
active: [1] 0.0652% | [2] -73.2% | [3] -3.12% | [5] -72.3% | [8] 0.659% | [9] -99.1% | [10] -36.1%
inactive: [4] 62% | [6] 27.7% | [7] 16.8%

COc1ccc2c(c1)CC[C@@H]1[C@@H]2CC[C@]2(C)[C@@H](O)C(=O)C[C@@H]12
inactive: [1] 114% | [2] 105% | [3] 97.2% | [4] 102% | [5] 102% | [6] 95.1% | [7] 107% | [8] 94.5% | [9] 94% | [10] 113%

CCc1ccc(-c2nc(SCC(=O)NC3CCCCC3)n[nH]2)cc1
inactive: [1] 88.6% | [2] 101% | [3] 85.4% | [4] 98.7% | [5] 89.3% | [6] 77.1% | [7] 61.5% | [8] 57.8% | [9] 67.8% | [10] 108%

COCCCNS(=O)(=O)c1ncnc2nc[nH]c12
inactive: [1] 124% | [2] 125% | [3] 116% | [4] 122% | [5] 124% | [6] 106% | [7] 109% | [8] 112% | [9] 111% | [10] 152%

Cc1cc2c(cc1C)[n+](Cc1ccc3ccccc3c1)cn2Cc1ccc2ccccc2c1
active: [1] -77.4% | [2] -83.3% | [3] -73.6% | [4] -77.2% | [5] -91.6% | [6] -84% | [7] -99.2% | [8] -80.5% | [9] -86.7% | [10] -91.9%

CC(=O)c1ccc(NS(=O)(=O)c2ccc([N+](=O)[O-])cc2)cc1
inactive: [1] 95.2% | [2] 108% | [3] 97.7% | [4] 87.9% | [5] 103% | [6] 93.1% | [7] 96.9% | [8] 75.1% | [9] 98.8% | [10] 123%

From PubChem BioAssay (NCI)
